{"source": "PubChem BioAssay AID588397", "about": "(National Center for Advancing Translational Sciences (NCATS), 2011)", "note": "“And” between values parts separate entries of the source, which are not always exact repeats. Identical values can stand only once. The campaign covered roughly 1,300 compounds. About 1,000 (77%) were called active. Not shown: some 7% with an inconclusive outcome. So high a share suggests a set chosen from earlier hits. The list shows a part of the results. Unmarked numbers belong to inactive results. Calls follow the shape of the dose curve; as a rule, active = well fitted inhibition curve with a large enough effect; inconclusive = small, poorly fitted or top-dose-only effect; inactive = no such curve, though single readings can be large or run the other way. % is scaled to controls: 0 for no effect and ±100 for the full control effect; potency is read from the fitted curve at half-maximal effect."}
{"assay": "qHTS of small molecules that selectively kill Giardia lamblia: Hit Validation;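 also: viability measured as ATP content by luminescence so killing lowers signal; trophozoites exposed to compounds for 48 h anaerobically at 37 °C; nearly all actives have a fitted effect of over 65% in size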.", "settings": "Giardia lamblia trophozoite viability, dose-response; series mostly up to 38.3 µM; activity change, negative = killing: at the top concentration", "how_it_was_run": "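HTS viability screen: compound-treated trophozoites (100 cells/well) are kept anaerobic at 37 deg C for 48 hrs, and surviving cells are detected through ATP-dependent luminescence.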", "units": {"activity change, negative = killing": "%"}}
{"smiles": "CCN(CC)CC(=O)Nc1c(C)cccc1C", "activity change, negative = killing": 2.88}
{"smiles": "CC(=O)OCc1c(COC(C)=O)[n+](=O)c2ccccc2n1[O-]", "Potency": "5.79 µM (active)"}
{"smiles": "O=c1[nH]cnc2ccc([N+](=O)[O-])cc12", "Potency": "1.63 µM (active)"}
{"smiles": "CCOC(=O)C1=C(C)N=c2s/c(=C\\c3ccc(O)c([N+](=O)[O-])c3)c(=O)n2C1c1ccccc1OC", "note": "(stereo not drawn)", "Potency": "2.05 µM (active)"}
{"smiles": "Cn1nc(-c2cccnc2)nc2c(=O)n(C)c(=O)nc1-2", "Potency": "4.1 µM (active)"}
{"smiles": "NS(=O)(=O)c1ccc(Nc2ncccc2[N+](=O)[O-])cc1", "Potency": "0.41 µM (active)"}
{"smiles": "O=C(N/N=C\\c1ccc([N+](=O)[O-])o1)C1COc2ccccc2O1", "note": "(stereo not drawn)", "Potency": "0.818 µM (active)"}
{"smiles": "Cc1ncc([N+](=O)[O-])n1CCOC(=O)NC(NCc1ccccc1Cl)C(Cl)(Cl)Cl", "note": "(stereo not drawn)", "Potency": "0.146 µM (active)"}
{"smiles": "COCCCn1[nH]c2c3c(ccc2c1=O)C(=O)c1ccccc1C3=O", "Potency": "1.03 µM (active)"}
{"smiles": "O=C(Nc1ccccn1)c1ccc([N+](=O)[O-])o1", "Potency": "1.63 µM (active)"}
{"smiles": "Cn1nc([N+](=O)[O-])nc1N1CCOCC1", "Potency": "0.326 µM (active)"}
{"smiles": "Nc1ccc(-c2cnc(-c3ccc(N)cc3)nc2)cc1", "Potency": "4.1 µM (active)"}
{"smiles": "O=[N+]([O-])c1ccc(-c2nc(C(Cl)Cl)c3ccccc3n2)cc1", "Potency": "1.3 µM (active)"}
{"smiles": "CCOC(=O)C1=C(C)N=c2s/c(=C/c3cccc([N+](=O)[O-])c3O)c(=O)n2C1c1ccc(OC)cc1OC", "note": "(stereo not drawn)", "Potency": "1.83 µM (active)"}
{"smiles": "Cc1nc(CS(=O)(=O)c2ccc(Cl)cc2)sc1C(=O)O", "activity change, negative = killing": 7.64}
{"smiles": "COc1cccc(/C=C2\\Oc3ccc(O)cc3C2=O)c1O", "Potency": "3.26 µM (active)"}
{"smiles": "O=C(N/N=C/c1cc2c(cc1[N+](=O)[O-])OCO2)c1ccccn1", "Potency": "7.29 µM (active)"}
{"smiles": "CCOc1ccc(-c2cc(C(=O)N3CCN(c4ccccn4)CC3)c3ccccc3n2)cc1", "Potency": "1.63 µM (active) and 1.45 µM (active) and 3.26 µM (active)"}
{"smiles": "Cc1cccc(NC(=O)c2ccc([N+](=O)[O-])o2)c1C", "Potency": "1.83 µM (active)"}
{"smiles": "Cc1cccc(N2CCN(C(=S)Nc3ccc4nc(N5CCN(C)CC5)cc(C)c4c3)CC2C)c1", "note": "(stereo not drawn)", "Potency": "4.1 µM (active)"}
{"smiles": "CN(CCc1ccccc1)C(=O)c1cccc(NC(=O)Cc2cccc(NC(=O)C3CCN(C(=O)C4CCCC4)CC3)c2)c1", "activity change, negative = killing": -1.44}
{"smiles": "CN(C)c1ccc(/C=C/c2ccc3ccccc3[n+]2[O-])cc1", "Potency": "1.03 µM (active)"}
{"smiles": "CN=c1c([N+](=O)[O-])nn(-c2ccc3c(c2)OCCO3)n1O", "Potency": "4.1 µM (active)"}
{"smiles": "CCCc1nc2c(=O)n(C)c(=O)nc-2n(C)n1", "Potency": "0.326 µM (active)"}
{"smiles": "O=c1c2ccccc2sc2ccc(C#CC3(O)CCCCC3)cc12", "Potency": "0.65 µM (active)"}
{"smiles": "CC1(C)[N+]([O-])=C2C(=[N+]([O-])C1(C)C)c1ccccc1/C2=N\\O", "Potency": "1.63 µM (active)"}
{"smiles": "CN1CCN(c2ccc(NC(=O)c3ccc([N+](=O)[O-])o3)cc2Cl)CC1", "Potency": "1.3 µM (active)"}
{"smiles": "COc1ccc(-c2cc3ccccc3oc2=O)cc1NC(=O)c1ccc([N+](=O)[O-])o1", "Potency": "0.729 µM (active)"}
{"smiles": "O=C(Nc1ccc(S(=O)(=O)N2CCCC2)cc1)c1ccc([N+](=O)[O-])o1", "Potency": "1.16 µM (active)"}
{"smiles": "COc1ccc(C(C)=O)cc1COc1cccnc1[N+](=O)[O-]", "Potency": "6.5 µM (active)"}
{"smiles": "COC(=O)[C@]1(Cc2ccccc2)N[C@H](CN(C)C(=O)c2ccccc2)[C@@H]2C(=O)N(C)C(=O)[C@@H]21", "activity change, negative = killing": -1.17}
{"smiles": "COC(=O)C1=C(C)N(C)C(=O)NC1c1ccc([N+](=O)[O-])o1", "note": "(stereo not drawn)", "Potency": "0.46 µM (active)"}
{"smiles": "Cc1cc(C)n(S(=O)(=O)c2ccccc2[N+](=O)[O-])n1", "Potency": "1.83 µM (active)"}
{"smiles": "Cc1cc(C)nc(N/N=C/c2ccc([N+](=O)[O-])o2)n1", "Potency": "1.3 µM (active)"}
{"smiles": "CCn1nnc(NC(=O)c2ccc([N+](=O)[O-])o2)n1", "Potency": "1.45 µM (active)"}
{"smiles": "NC(=O)C1CCN(c2cc(Cl)ccc2[N+](=O)[O-])CC1", "Potency": "8.18 µM (active)"}
{"smiles": "CCCC(=O)NC(=S)NNC(=O)c1ccc([N+](=O)[O-])cc1", "Potency": "0.41 µM (active)"}
{"smiles": "Cc1nnc(N/N=C/c2cccs2)[nH]c1=O", "activity change, negative = killing": 0.18}
{"smiles": "CCN(CC)CC(=O)c1c(C)n(C)c2ccc(OC)cc12", "activity change, negative = killing": 0.629}
{"smiles": "Clc1ccc2oc(-c3ccccc3)cc(=NCCCN3CCOCC3)c2c1", "Potency": "0.818 µM (active)"}
{"smiles": "Clc1ccc2c(N/N=C/c3ccc(Br)cc3)ccnc2c1", "Potency": "0.516 µM (active)"}
{"smiles": "COc1ccccc1NS(=O)(=O)c1cccc(C(=O)N/N=C/c2ccc([N+](=O)[O-])o2)c1", "Potency": "4.1 µM (active)"}
{"smiles": "CC(C)N1CCc2c(sc(NC(=O)c3cc4cc([N+](=O)[O-])ccc4s3)c2C(N)=O)C1", "Potency": "2.59 µM (active)"}
{"smiles": "O=C(CCN=C1NS(=O)(=O)c2ccccc21)OCC(=O)c1ccc(F)c(F)c1", "activity change, negative = killing": 5.94}
{"smiles": "c1coc(-c2nc3cc4ccccc4cc3nc2-c2ccco2)c1", "Potency": "3.65 µM (active)"}
{"smiles": "Cc1ncc([N+](=O)[O-])n1CCOC(=O)c1ccc(Br)cc1", "Potency": "1.16 µM (active)"}
{"smiles": "Cc1ccc(CNC(=O)c2cc(-c3ccccc3C)n(CC3CC(c4cccc([N+](=O)[O-])c4)=NO3)n2)cc1", "note": "(stereo not drawn)", "Potency": "2.9 µM (active)"}
{"smiles": "O=C(CNc1ccccc1)N/N=C/c1ccc([N+](=O)[O-])o1", "Potency": "1.03 µM (active)"}
{"smiles": "COC(=O)c1ccccc1NC(=O)N1c2ccccc2Sc2ccccc21", "Potency": "0.918 µM (active)"}
{"smiles": "Cc1nn(CCCC(=O)Nc2c(F)cc(F)cc2Br)c(C)c1[N+](=O)[O-]", "activity change, negative = killing": -0.27}
{"smiles": "COc1ccc(S(=O)(=O)N2CCCCC2)cc1NC(=O)c1ccc([N+](=O)[O-])o1", "Potency": "1.45 µM (active)"}
{"smiles": "C[C@@H]1CC=C[C@H]2[C@H]1C(=O)N(Cc1ccccc1)[C@H]2c1ccc2ccccc2c1/C=C/c1ccccc1", "activity change, negative = killing": 0.989}
{"smiles": "O=C(NCCCO)c1cc([N+](=O)[O-])cc2c1C=Cc1ccccc1O2", "Potency": "11.6 µM (active)"}
